According to PubChem BioAssay AID624287 (National Center for Advancing Translational Sciences (NCATS), 2012):
About 420 (0.12%) of roughly 340,000 compounds were called active. Inconclusive results (about 10%) are left out. Calls come from the whole dose curve; as a rule, active = well fitted activation curve with a large enough effect; inconclusive = small, poorly fitted or top-dose-only effect, or another doubt; inactive = no such curve, though single readings can be large or run the other way; cell line not stated here. This excerpt belongs to a sample that is enriched for actives.

Experiment: qHTS for Agonist of gsp, the Etiologic Mutation Responsible for Fibrous Dysplasia/McCune-Albright Syndrome: qHTS; note: nearly all actives have a fitted effect of over 60% in size;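 for activation (cAMP increase): phosphodiesterase inhibitor Ro 20-1724 added with compounds to block cAMP breakdown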
Details: gsp mutant cells, cAMP HTRF, 30 min; series mostly up to 76.9 µM; activation (cAMP increase): at the top concentration
Description: McCune-Albright syndrome (MAS) is a rare disease caused by somatic mutations in Gsgsp), a widely expressed protein central in signal transduction from G-coupled protein receptors (GPCRs). The disease symptoms are diverse, owing to the fact that the patients are mosaics with varying degrees of tissue involvement. Greater than 90% of the mutations in Gs in MAS occur at the R201 position and are equally divided between R201H and R201C. The R201 residue is central in the intrinsic GTPase activity of Gs and the H and C mutations lead to loss of, or impairment of, the GTPase activity. The intrinsic GTPase activity is necessary to terminate the interaction between Gs and adenylate cyclase, and to terminate the cAMP-mediated signaling of the given GPCR pathway. Thus, these activating mutations lead to ligand-independent activation of GPCR pathways. The tissue phenotype is determined by the role of Gs in the function of a given cell, and excess Gs/cAMP signaling in that cell. For example, pituitary somatotrophs overproduce growth hormone in a growth hormone releasing hormone-independent fashion, and gigantism/acromegaly ensues. Skeletal stem cells in the bone marrow behave as if they are under constant parathyroid hormone stimulation and fail to differentiate into osteoblasts and osteocytes, and proliferate as immature osteogenic cells and lead to the marrow fibrosis of fibrous dysplasia of bone. The goal of this project is to identify molecules with stimulatory activity at gsp mutations that will not only allow for in-depth study of the underlying molecular and cellular pathophysiology, but also serve as compounds from which drugs to treat FD/MAS can be developed NIH Chemical Genomics Center [NCGC] NIH Molecular Libraries Probe Centers Network [MLPCN] MLPCN Grant: IRP-FT-DE-2011-01 Assay Submitter (PI): Michael Collins, NIDCR
1.#Seed 2000 cells/well in 6 ul DMEM 10% FBS, 1% Pen/Strep, 0.5 mg/ml G418 2.#Incubate 16-24 hr at 37C, 5% CO2, 95% humidity 3.#Aspirate leaving 1 ul residual volume 4.#Dispense 5 ul/well DPBS + 1 mM CaCl2, 0.5 mM MgCl2, 0.05% BSA, 0.005% Tween 20 5.#Aspirate leaving 2 ul residual volume 6.#Dispense 23 nl/well compounds in DMSO 7.#Dispense 1 ul/well 300 uM Ro-20174 in DMEM 10% FBS 8.#Incubate 30 min at 37C, 5% CO2, 95% humidity 9.#Dispense 1.5 ul/well HTRF reagent: cAMP-d2 in lysis buffer 10.#Dispense 1.5 ul/well HTRF reagent: anti-cAMP antibody-K in lysis buffer 11.#Incubate 30 min at room temperature 12.#Detect HTRF signal using EnVision plate reader
Potency is the fitted concentration of half-maximal effect.

Activation (cAMP increase), inactive:
CC1(C)CN(CCc2ccccc2)C(=O)[C@H]1CC(=O)Nc1ccc(Br)cc1 -21.5%
CC(C)N=C1CCCC1C(=S)SSC(=S)C1CCCC1=NC(C)C (stereo unspecified) -39.5%
COc1cccc(OCC(=O)NCCS(=O)(=O)N2CCN(c3ccccc3)CC2)c1 -6.99%
CCOc1ccc(-c2nnc3ccc(SC)nn23)cc1 19.5%
CNC(=O)C1CN(C(=O)c2cccc(S(=O)(=O)N3CCc4ccccc43)c2)c2ccccc2O1 (stereo unspecified) -68%
O=Nc1c(O)cc(O)c2ccccc12 -21.6%
CC1CN(C(=O)c2cccc(NS(=O)(=O)c3ccc(Br)cc3)c2)CC(C)O1 (stereo unspecified) 13.8%
C=CCn1c(SCC(=O)CC(=O)OCC)nc2cc(C(=O)N3CCC(C(N)=O)CC3)ccc2c1=O 4.18% [at 15.4 µM]
Cc1cccn2c(=O)c3cc(C#N)c(=NC(=O)c4cccnc4)n(CC4CCCO4)c3nc12 (stereo unspecified) 26.8%
CCc1cccc(CC)c1N1C(=O)CC(Sc2ccccc2N)C1=O (stereo unspecified) -34.3%
CC1=C(C(=O)N2CCOCC2)CC(CC(=O)NCC2CCCCC2)C(=O)N1Cc1ccc(F)cc1 (stereo unspecified) 19.8%
COc1ccccc1C(=O)NC(=S)Nc1ccc(N2CCOCC2)cc1 -479%
COCOCCn1cc(CN2CCS(=O)(=O)N(Cc3ccc(-c4ccccc4)cc3)C(CC(C)C)C2=O)nn1 (stereo unspecified) -36.7%
CCN(CC)C(=O)C(C)N1c2cccc3cccc(c23)S1(=O)=O (stereo unspecified) 1.11%
CC1CCCC(C)N1C(=O)COC(=O)c1ccccc1C(=O)c1ccccc1 (stereo unspecified) -62.2%
COCCn1c(SCC(=O)Nc2ccc(F)cc2F)nc2c(c1=O)SCC2 -23.6%
CSc1ncnc2c1ncn2CCCNCc1ccco1 -74.7%
O=C(O)C1=C(C(=O)O)C2CCC1C2 13.7%
COc1ccc(S(=O)(=O)N2CCN(CC(=O)N3CCNC3=O)CC2)cc1OC -61.6%
CC1(c2cccc(N)c2)OCCO1 6.78%
Cc1ccc(-c2ccc(CN3C(C)C(=O)N(Cc4cn(CCC5OCCCO5)nn4)CCS3(=O)=O)cc2)cc1 (stereo unspecified) -4.97%
COc1ccc(C(=O)NC(C)CCc2ccccc2)c(OC)c1 (stereo unspecified) 17.8%
c1ccc2c(c1)nnn2-c1ccncc1 -40.3%
COc1cc2c(cc1OC)C1C(=O)c3cc(OS(C)(=O)=O)c(OC)cc3C1N(C)C2=O (stereo unspecified) -1.61%
COc1ccc(OC)c(NC(=O)C2CCCN2S(=O)(=O)c2ccc3c(c2)CC(C)N3C(C)=O)c1 (stereo unspecified) -22.5%
COc1ccc(-c2cnc3c(c2)C(=O)N([C@H](C)CO)C[C@@H](C)[C@H](CN(C)Cc2ccccc2)O3)cc1 5.7%
CCCCN(C(C)=O)c1ccc2c(c1)C1CC2CCN1Cc1ccccc1 (stereo unspecified) 12.9%
COc1ccc([C@H]2N[C@]3(CCCN(Cc4ccco4)C3=O)[C@H]3C(=O)N(C)C(=O)[C@@H]23)cc1 -7.66%
COC(=O)c1ccccc1NC(=S)NC(=O)c1ccccc1F 3.68%
OCCC1CN(Cc2ccc3nsnc3c2)CCN1C1CCCC1 (stereo unspecified) 49.4%
COc1ccc(NC(=O)CCCOc2ccc(C(C)=O)cc2)cc1S(=O)(=O)N1CCCCC1 -9.18%
CSc1ncccc1C(=O)N1CCCC(Nc2ccc(F)c(F)c2)C1 (stereo unspecified) 16.5%
C[C@@H]1CN([C@@H](C)CO)C(=O)c2cc(NS(C)(=O)=O)ccc2O[C@@H](C)CCCCO[C@H]1CN(C)C(=O)Nc1ccc2c(c1)OCO2 -24.6%
CCOC(=O)c1cc(-c2sc(NC(=O)c3ccccc3)nc2C)n(Cc2ccccc2)n1 1.49%
O=C(OCc1ccccc1)N1CCC2CC1c1cc(N3CCN(S(=O)(=O)c4cc(Cl)cc(Cl)c4)CC3)ccc12 (stereo unspecified) -22.3%
CC(=NNC(N)=O)C1CC2CCC1CC2 (stereo unspecified) 23.2%
Cc1ccc(S(=O)(=O)N2C[C@]3(O)C[C@@H]4C(=O)N(c5ccccc5)C(=O)[C@@H]4C[C@]3(OC(=O)NC3CC3)C2)cc1 -30.1%
CCOC(=O)C1CCN(C(=O)c2ccc3c(=O)n4nc(Nc5ccccc5CC)sc4nc3c2)CC1 -63.7%
O[C@H]1C[C@H](c2ccc(Cl)cc2)N(Cc2cccs2)C[C@@H]1n1cc(C2CC2)nn1 -12.1%
O=C(N=C1SC2CS(=O)(=O)CC2N1Cc1ccccc1)c1ccccc1 (stereo unspecified) -12.8%
O=C1[C@H]2[C@@H](c3ccc(C(F)(F)F)cc3)N[C@]3(CCCN(Cc4ccc(Cl)cc4)C3=O)[C@H]2C(=O)N1Cc1ccccc1 1.18%
COc1cc(C)c(CN2CCN(C(=O)CCC(=O)c3ccc(C)s3)CC2)cc1OC -203%
CCN(CC)C(=O)C1=C(C)N(Cc2ccc(OC)cc2)C(=O)C(CC(=O)NCCCCc2ccccc2)C1 (stereo unspecified) -64.5%
Cc1ccc(C(=O)NC(C)C(c2cccs2)N2CCOCC2)cc1C (stereo unspecified) -240%
CCN(Cc1ccncc1)C(=S)Nc1ccccc1C 3.88%
O=C(c1ccc(CS(=O)Cc2ccccc2Cl)o1)N1CCN(c2ccccc2)CC1 (stereo unspecified) -29.9%
O=C(NCCN1CCOCC1)c1ccc2c(c1)N(Cc1cccc(Cl)c1)C(=O)c1ccccc1S2(=O)=O -3.41%
COc1ccc(C(=O)NC2=NCCS2)c(OC)c1 -28.3%
CCc1ccc(S(=O)(=O)N/N=C\c2ccc([N+](=O)[O-])o2)cc1 -10.5%
OCCC1CN(Cc2ccc3nsnc3c2)CCN1C1CCCCC1 (stereo unspecified) 19.4%
O=C(C[C@H]1C[C@H]2c3cc(NS(=O)(=O)c4ccc(F)cc4)ccc3O[C@H]2[C@H](CO)O1)NCc1cc(F)ccc1F 8.81%
O=C1C(=O)N(CCCN2CCOCC2)C(c2ccc([N+](=O)[O-])cc2)/C1=C(\O)c1ccc2c(c1)OCCO2 (stereo unspecified) -0.162%
CCc1noc(C)c1C(=O)OCC(=O)c1ccc(NC(=O)CC(C)C)cc1 -39.5%
O=S1(=O)CCN(C2CCCCCCCCCCC2)CC1 -79.5%
CN(c1ccccc1)S(=O)(=O)c1ccc(C(=O)NCc2cccnc2)cc1 -7.68%
CN(C(=O)COc1nnc(-c2cccs2)c(-c2cccs2)n1)c1ccccc1 -47.1%
COc1ccccc1-c1n[nH]nc1C1=CC(=O)CC(C)(C)C1 -31.1%
Cc1nnc(SC(C)C(=O)c2c[nH]c3ccccc23)n1C1CC1 (stereo unspecified) 2.61%
COc1cc2nnn(-c3ccncc3)c2cc1OC -62.2%
O=C(NCc1ccccc1)C1CNCC(C(=O)NCc2ccccc2)C1 (stereo unspecified) 4.24%
CC(OC(=O)c1cccnc1Cl)C(=O)NC1CCCCC1 (stereo unspecified) -7.18%
Cc1ccccc1-c1ccc2c(c1)O[C@@H](CN(C)Cc1ccc(C(=O)O)cc1)[C@@H](C)CN([C@H](C)CO)S2(=O)=O 9.04%
O=C(Cc1ccc([N+](=O)[O-])cc1)NCCS(=O)(=O)N1CCN(c2ccccc2)CC1 -24.3%
CCOC(=O)C(=Cc1ccccc1)C(=O)c1ccccc1 -32.4%
CC1(C)CC(=O)C=C(c2ccc(COC(=O)c3cc(F)cc(F)c3)cc2)C1=O -119%
O=C(COC(=O)CCc1c[nH]c2ccccc12)Nc1cccc(Cl)c1 -5.04%
Cc1ccc(C=O)c([B-](F)(F)F)c1 -6.59%
Cc1ccc(-c2ccc(CN3C(C(C)C)C(=O)N(Cc4cn(CCC5OCCO5)nn4)CCS3(=O)=O)cc2)cc1 (stereo unspecified) -37.6%
CCOc1ccc(S(=O)(=O)NCCC(=O)NNC(=O)c2ccc(F)cc2)cc1 6.08%
CC(OC(=O)c1ccc(NC(=O)CC#N)cc1)C(=O)Nc1ccc(S(=O)(=O)N2CCCC2)cc1 (stereo unspecified) -14.8%
O=C(CCc1ccc(O)cc1)NN=Cc1cc(Br)ccc1O -4.34%
CCOc1cc(/C=N/NC(=O)c2ccncc2)cc(Br)c1O -82.6%
COc1ccc(S(=O)(=O)N2CCC(C(=O)NCCC(=O)Nc3ccccc3OC)CC2)cc1 -127%
Cc1cc(Cl)ccc1C(=O)C1CCCN(C(=O)c2ccc3c(c2)OCO3)C1 (stereo unspecified) 0.924%
CC(Sc1ccccc1F)C(=O)Nc1cccc(S(=O)(=O)N2CCOCC2)c1 (stereo unspecified) 14.1%
Cc1ccc(C(=O)N2CCCc3ccccc32)c(Cl)c1 5.11%
CCCCCCN1C[C@@H](O)[C@H](n2cc(COC(=O)c3ccccc3)nn2)C[C@@H]1c1ccc(Cl)cc1 -204%
CC(Sc1cccc[n+]1[O-])C(=O)Nc1cccc(S(=O)(=O)N2CCOCC2)c1 (stereo unspecified) 27.2% [at 15.4 µM]
CC1CC(NC(=S)N(C)C)CC(C)(C)C1 (stereo unspecified) -1.96%
CCn1c(SCC(=O)NCC2CCCO2)nc2ccccc21 (stereo unspecified) 11%
Cc1ccc(S(=O)(=O)N(CCc2ccccc2)c2ccc3c(c2)C2CC3CCN2C(=O)OCc2ccccc2)cc1 (stereo unspecified) -3.98%
CCN1CCN(CCNC(=O)c2ccc3c(c2)NC(=O)/C(=C\c2cccc(Cl)c2)S3)CC1 -3.75%
O=C1CCC(C(=O)OCC(=O)Nc2ccc(OC(F)F)cc2)=NN1 -74.6%
Cc1ccc(Cc2c(-c3ccc(C)cc3)nc3c4ccccc4ccn23)cc1 -39.7%
O=C(NN=Cc1ccc2c(c1)CCC2)c1ccccc1O 5.61%
O=C1CC[C@@H](C(=O)N2CSC[C@@H]2C(=O)Nc2ccc(C(F)(F)F)cc2)N1 -72.2%
Cc1ccc(S(=O)(=O)/N=C2\C=C(NS(=O)(=O)c3ccc(C)cc3)C(=O)c3ccccc32)cc1 -28%
CCN(CC)C(=O)c1sc2nc(-c3ccccc3)ccc2c1N -3.88% [at 15.4 µM]
CSc1ncnc2c1ncn2CCCNCC(C)c1ccccc1 (stereo unspecified) -17.8%
Cc1ccc([C@H]2N[C@]3(CCCN(Cc4ccccc4)C3=O)[C@H]3C(=O)N(Cc4ccccc4)C(=O)[C@@H]23)cc1 -54.9%

Potency, active:
O=C1C(=O)N(CCN2CCOCC2)C(c2cccc(Cl)c2)/C1=C(/O)c1ccc2c(c1)OCO2 (stereo unspecified) 12.6 µM
C/[N+]([O-])=C\c1ccc([N+](=O)[O-])o1 28.2 µM
CN(C(=O)COC(=O)Cn1cnc2c1c(=O)n(C)c(=O)n2C)C1(C#N)CCCCC1 28.2 µM
CS(=O)(=O)c1sc2nc(-c3ccccc3)cc(-c3ccccc3)c2c1N 7.08 µM
C=CCn1c2ccccc2c2nnc(SCc3[nH]c(=O)[nH]c3C(=O)CCCCC(=O)OCC)nc21 2 µM
CC(=O)Nn1cc2c(=O)n(C)c(=O)n(C)c2c1 7.94 µM
